TROY signal inh: blocks TROY-dependent signaling in reporter cells; Q293 LMP1-TROYcd NF-kB luciferase reporter, 4 h; inhibition, % at 10 µM; 360,000 compounds, 0.98% hits;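 active means compounds whose plate-normalised and pattern-corrected inhibition of the luciferase reporter signal at the single screening dose is 50% or more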
TWEAK Fn14 block: TWEAK-Fn14 signaling inhibition. TWEAK-stimulated Fn14 reporter cells, luciferase luminescence, 8 h. inhibition, % at 10 µM. 360,000 compounds, 2% hits; in the data active means inhibition above about 50%
HSF1 inhib: HSF1 inhibition; NIH3T3-HGL HSE-luciferase, MG132-induced, luminescence 8 h; hits give low values; activity change, negative = inhibition, % at 7.5 µM (by protocol); 300,000 compounds, 0.77% hits;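 active means more than half of replicate wells show activity change below -50%, luminescence cut by over half; inconclusive means some wells, but at most half, below -50%; inactive means no replicate well below -50%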;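 further: luciferase reports HSF-1 transcriptional activity via heat shock element; 0% = median of DMSO wells and -100% = zero luminescence signal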
LGR2 antag: blocks bursicon-induced cAMP signaling via Drosophila LGR2. HEK293 LGR2, CRE-luciferase, bursicon-stimulated, 4 h. inhibition, % at 9.99 µM. 380,000 compounds, 0.35% hits;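 active means drop in luminescence signal, shown as inhibition above about 50% in the replicate tests, limit read from the data, passing the limit was not always enough; inconclusive means probably only some replicates passing the limit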;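 further: agonist challenge used bursicon conditioned medium at about half maximal strength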
HSF1 activator: increases HSF-1 driven luciferase reporter signal | activation, % at 9 µM | NIH3T3-HGL HSF-1 luciferase reporter, MG132, 8 h; 100% = twice DMSO control signal | 300,000 compounds, 1.7% hits;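 active means mean replicate activation of at least 50% with a set share of replicates each reaching 50%; inconclusive means only one of those two conditions met; inactive means mean below 50% and too few replicates reaching it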;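 further: 0% = median of the neutral control wells and 100% = twice that signal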
LMP1 NFkB inh: inhibitors of Epstein-Barr LMP1-induced NF-kappaB reporter | LMP1-induced NF-kappaB luciferase reporter cells, luminescence | inhibition, % at 12.5 µM | 350,000 compounds, 0.69% hits | AID 504558; in the data active means inhibition above about 41%; inconclusive means no clear call, values can overlap the other calls;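 further: 0% = neutral control wells and 100% = reference inhibitor control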
The depositor's hits bear a star; ? = inconclusive; . = no result shown. The list is not random: actives were taken first. Their share in the collection is about 3.6%.

SMILES	TROY signal inh	TWEAK Fn14 block	HSF1 inhib	LGR2 antag	HSF1 activator	LMP1 NFkB inh
CS(=O)(=O)Nc1ccc2c(c1)[C@@H]1C[C@@H](CC(=O)NCC3CC3)O[C@H](CO)[C@@H]1O2	.	.	.	9	.	.
Cc1nn(Cc2c(Cl)cccc2Cl)c(C)c1NC(=O)c1sc2ccccc2c1Cl	11	-8	6	.	17	1
COc1ccccc1-c1nnc(Nc2nc3c(OC)cccc3s2)o1	-19	14	125	.	214*	5
O=C(CNCCc1ccc(F)cc1)Nc1cc(F)ccc1F	8	2	-60*	-22	-69	-8
O=C(NC[C@H]1[C@H](c2ccccc2)[C@@H](CO)N1Cc1cccnc1)c1ccccn1	.	.	.	1	.	.
CCC(=O)N1CC2(C1)[C@H](c1ccccc1)[C@@H](CO)N2C(=O)NC(C)C	.	.	.	-9	.	.
COc1ccc2c3c([nH]c2c1)[C@H](CO)N(C(=O)C1CCCCC1)CC31CN(C(=O)c2ccncc2)C1	.	.	.	3	.	.
Cc1ccc(CNC(=O)c2ccc3c(c2)NC(=O)C(N2CCOCC2)S3)cc1 (stereo unspecified)	2	15	1	-6	2	-15
CN(C)CCCn1c(N)c(S(=O)(=O)c2ccccc2)c2nc3ccccc3nc21	-8	34	-3	19	-3	.
O=C(Nc1nc2cc3c(cc2s1)OCCO3)c1ccco1	82*	100*	-55*	98*	-61	68*
CCn1c(SCC(=O)N2CCOCC2)nc2sc3c(c2c1=O)CCCC3	10	-10	4	.	-16	11
Cc1cc(/C(N)=N/OC(=O)c2ccccc2Cl)no1	22	54*	.	84*	.	24
COc1ccc(C(=O)c2sc(Nc3ccccc3)nc2N)cc1OC	30	54*	-5	19	-6	8
O=C(C1CCCC1)N1CC(=O)N2[C@H](CO)[C@@H](c3ccc(-c4ccccc4F)cc3)[C@@H]2C1	.	.	.	18	.	.
Cc1ccc(OCCN2C(=O)c3ccccc3C2=O)cc1	-29	-4	21	-34	28	2
COc1ccc(Nc2ncc(C(=O)O)c3ccccc23)cc1	-26	-12	6	.	3	-6
CCCC(C)C(=O)N(Cc1ccccc1)c1ccccn1 (stereo unspecified)	0	61*	-2	.	18	-1
Cc1ccc(NC(=O)Nc2ccc(Cl)cn2)cc1	-21	-28	40	-65	77*	-38
O=C1C(Cl)=C(Nc2ccccc2)C(=O)c2ccccc21	70*	44	-6	-9	0	93*
O=C(NCCCN1CCC(Cc2ccccc2)CC1)C1CC(=O)N(C2CCCC2)C1 (stereo unspecified)	-5	-12	-62*	-6	-71	0
CCN(CC)CCN(C)Cc1nc(C(c2ccccc2)c2ccccc2)no1	-1	8	15	.	54*	-8
Cc1noc(C)c1NC(=O)Nc1ccc2c(c1)CC(=O)N([C@@H](C)CO)C[C@@H](C)[C@H](CN(C)C(=O)Nc1ccc(C(F)(F)F)cc1)O2	.	.	.	-12	.	.
CCN(CC)c1ccc(/C=N/Nc2nc3ccccc3[nH]2)cc1	43	95*	269	-25	431*	-10
CCCN(C)C[C@H]1Oc2cc(C#Cc3ccc(F)cc3)ccc2S(=O)(=O)N([C@@H](C)CO)C[C@H]1C	.	.	.	-11	.	.
C[C@@H]1CN([C@@H](C)CO)C(=O)c2cc(NC(=O)Nc3cccc4ccccc34)ccc2O[C@@H](C)CCCCO[C@@H]1CN(C)S(=O)(=O)c1ccc(F)cc1	.	.	.	12	.	.
SMILES	TROY signal inh	TWEAK Fn14 block	HSF1 inhib	LGR2 antag	HSF1 activator	LMP1 NFkB inh
Cc1ccccc1OCC(=O)Nc1ccc2c(c1)C(=O)N(CCC(=O)O)C2=O	-6	3	-51*	-1	-64	1
COc1ccc(C(=O)NC(=S)N(C)Cc2ccccc2)cc1Br	-2	-18	21	-20	54*	2
Cc1ccc(C)n1-n1cnc2sc(-c3ccccc3)cc2c1=O	-23	-16	12	0	48	-14
CC(C)CCCCCCNC(=S)Nc1ccc(S(=O)(=O)N2CCOCC2)cc1	56*	54*	-5	51*	6	-7
O=C(COc1ccc(CO)cc1Cl)Nc1ccc(F)cc1	7	63*	34	.	55*	-34
C[C@@H]1CN([C@@H](C)CO)C(=O)c2cccc(NS(=O)(=O)c3cccs3)c2O[C@H]1CN(C)S(=O)(=O)c1ccc(Cl)cc1	.	.	.	-1	.	.
